Data on 20 compounds can be found in PubChem BioAssay (NCI).

Test [1] is described as follows: NCI Yeast Anticancer Drug Screen. Data for the rad50 strain (AID 155).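 Note: 0% = growth of vehicle-only cultures of the same strain.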 Conditions: S. cerevisiae rad50 strain growth inhibition; at 50.0 µM; active compounds read high. The procedure, abridged: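 Cells are treated with compound, grown, and their growth is then scored against vehicle-only cultures of the same repair-deficient yeast strain.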
A short description of test [2]: NCI Yeast Anticancer Drug Screen. Data for the mec2-1 strain (AID 157). The conditions noted are these: S. cerevisiae mec2-1 strain, at 50.0 µM, active compounds read high. The procedure, abridged: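 mec2-1 yeast strain, carrying an alteration in DNA damage repair or cell cycle control, was exposed to compounds; growth inhibition was measured relative to vehicle-treated controls.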

A short description of test [3]: NCI Yeast Anticancer Drug Screen. Data for the sgs1 mgt1 strain (AID 161).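 Note: 0% = growth of cultures given vehicle only.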 Conditions: S. cerevisiae sgs1 mgt1 strain, at 50.0 µM, active compounds read high. The gist of the method:
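This yeast growth screen uses a strain with defined DNA-repair lesions; compound-treated growth is compared with vehicle-treated growth.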

Test [4] in a line: NCI Yeast Anticancer Drug Screen. Data for the cln2 rad14 strain (AID 165).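 Note: 0% = growth equal to vehicle treated cultures.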 The conditions noted are these: S. cerevisiae cln2 rad14 strain, at 50.0 µM, active compounds read high. The gist of the method: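 Yeast carrying cln2 and rad14 alterations (cell cycle control and DNA damage repair) were exposed to compounds. Growth inhibition was measured against vehicle-treated controls.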

Test [5] is described as follows: NCI Yeast Anticancer Drug Screen. Data for the bub3 strain (AID 167). Conditions: S. cerevisiae bub3 mutant strain, at 50.0 µM, active compounds read high. The gist of the method:
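Part of a panel of yeast mutants defective in DNA damage repair or cell cycle regulation. Each strain is grown with compound, and inhibition is calculated relative to solvent-treated cultures.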

Test [6] in a line: NCI Yeast Anticancer Drug Screen. Data for the mlh1 rad18 strain (AID 175). The conditions noted are these: S. cerevisiae mlh1 rad18 strain growth inhibition; at 50.0 µM; active compounds read high. The procedure, abridged:
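Growth inhibition of the yeast strain was measured after compound exposure and expressed relative to vehicle-treated controls. The strain carries defined defects in DNA damage repair.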

Compounds without any hit were thinned out: in the full panel of roughly 79,000, 15% have a hit. Unmarked numbers belong to inactive results. Active and inactive are the calls of the source. Cut-off read from the data, not from the text of the source: active = growth inhibition above about 70%; inactive = the rest.

With `CCN(CC)CCC(=O)c1cnc(-c2ccccc2)nc1C`, the growth inhibition in test [1] is 7.35%; in test [2], 35.1%; in test [3], 38.7%; in test [4] it was 2.5%; in test [5] it was 17.5%; in test [6] it was 20.1%.
For `O=C(CC(O)(C(F)(F)Cl)C(F)(F)Cl)c1cccc([N+](=O)[O-])c1`, the growth inhibition in test [1] was 77.5% (active); in test [2], 62%; in test [3], 81.5% (active); in test [4], 72.5% (active); in test [5] it was 61%; in test [6], 95.8% (active).
Turning to `Nc1nc(Sc2ccc([N+](=O)[O-])c3nonc23)c2ncn(C3OC(CO)C(O)C3O)c2n1` (stereo not given), the growth inhibition in test [1] was -0.7%; in test [2] it was -11.3%; in test [3] it was 3%; in test [4], 26.6%; in test [5], -6.3%; in test [6], 11.9%.
With `O=[N+]([O-])c1ccc(S(=O)(=O)N/N=C/C=C/c2ccccc2[N+](=O)[O-])cc1`, the growth inhibition was 5% in test [1]; -5.65% in test [2]; 7.35% in test [3]; -7.55% in test [4]; 16.4% in test [5]; 39.1% in test [6].
As for `Cc1ccc(SCCCN(C)C)cc1`, the growth inhibition is 42% in test [1]; 17.6% in test [2]; 35.6% in test [3]; 15.2% in test [4]; 14.2% in test [5]; 16.3% in test [6].
As to `CCCCS(=O)(=O)Cc1ccccc1`, the growth inhibition is 1.75% in test [1]; -0.55% in test [2]; -1.25% in test [3]; -14.1% in test [4]; 0.3% in test [5]; -17.4% in test [6].
On to `C/C(CCn1[nH]c(=O)ccc1=O)=N\NC(=O)C(=O)NN`, for which the growth inhibition in test [1] was -4.75%; in test [2] it was -18.4%; in test [3], -6.55%; in test [4], 2.55%; in test [5] it was 1.55%; in test [6] it was -8.2%.
As for `CN(C)CCCn1ncc(Sc2cc([N+](=O)[O-])ccc2N)c(Cl)c1=O`, the growth inhibition in test [1] was 2.9%; in test [2], -6.35%; in test [3], -12.3%; in test [4], -8.25%; in test [5] it was -5.55%; in test [6], -6.9%.
Turning to `Nc1cccc2c(O)cc(S(=O)(=O)O)cc12`, the growth inhibition was -1.35% in test [1]; -19.2% in test [2]; 7.6% in test [3]; -10.7% in test [4]; -0.4% in test [5]; 21.6% in test [6].
Take `O=C(c1ccccc1)c1c(-c2ccccc2)sc2nc3ccccc3nc12`: the growth inhibition in test [1] is 3%; in test [2] it was 18.3%; in test [3] it was 3.2%; in test [4] it was 29.1%; in test [5], 2.65%; in test [6] it was 11.2%.
Regarding `C=CCC(=O)OCc1cc2c(cc1Br)OCO2`, the growth inhibition is -26.8% in test [1]; -17.2% in test [2]; -8.35% in test [3]; -10.6% in test [4]; 54.5% in test [5]; 5.85% in test [6].
In the case of `CC(C(=O)O)C(NC(=O)c1ccccc1)C(=O)O` (stereo not given), the growth inhibition in test [1] was 11.5%; in test [2], 5.35%; in test [3], 0.2%; in test [4], 16%; in test [5] it was 4.4%; in test [6] it was 13.4%.
Turning to `O=C(O)c1nc2ccccc2c(=O)[nH]1`, the growth inhibition in test [1] is -3.4%; in test [2], -4.25%; in test [3], -9.7%; in test [4], -43.1%; in test [5], -12.2%; in test [6] it was -4.6%.
With `CCCCN1C(=O)c2ccccc2C1=O`, the growth inhibition in test [1] was 5.55%; in test [2] it was -10.7%; in test [3], 27.2%; in test [4] it was 7.9%; in test [5], 9.45%; in test [6] it was 13.4%.
Turning to `CN1CCN(CN2C(=O)C3C4C=CC(C3C2=O)C2C(=O)N(CN3CCN(C)CC3)C(=O)C42)CC1` (stereo not given), the growth inhibition in test [1] was 18.1%; in test [2] it was 5.95%; in test [3], 13.5%; in test [4], -0.85%; in test [5], 14.6%; in test [6], 16.9%.
Turning to `N#CC(Nc1ccccc1)c1ccc(C(C#N)Nc2ccccc2)cc1` (stereo not given), the growth inhibition in test [1] was 3.2%; in test [2] it was 8.2%; in test [3], -45.2%; in test [4], -21.1%; in test [5] it was -16.2%; in test [6] it was -34.2%.
As to `Br[C@H]1CC2CCC1C2` (stereo not given in full), the growth inhibition was 23.1% in test [1]; -23.9% in test [2]; 2.9% in test [3]; 6.9% in test [4]; -6.1% in test [5]; 5.65% in test [6].
As to `CCC1COC(Nc2cccc3c2CCCC3)=N1` (stereo not given), the growth inhibition in test [1] was -0.05%; in test [2] it was -6.7%; in test [3], -8.75%; in test [4], -30.4%; in test [5], 17.7%; in test [6], 4.55%.
Turning to `COc1ccc(CSc2nc3ccccc3nc2-c2cccs2)cc1`, the growth inhibition in test [1] was -16.2%; in test [2] it was -39.2%; in test [3] it was -43.8%; in test [4], -1.35%; in test [5], -24.9%; in test [6], -54.8%.
As for `CC(=O)c1sc(Nc2ccc(S(=O)(=O)Nc3nc(C)cc(C)n3)cc2)nc1C`, the growth inhibition in test [1] is 15.6%; in test [2], -0.75%; in test [3], 8.9%; in test [4] it was 31.3%; in test [5] it was -11.7%; in test [6] it was -10.1%.
